Experimental data reported in PubChem BioAssay (Tox21).
Inconclusive results are not listed. Active and inactive are the calls of the source. Unless noted, calls follow the shape of the dose curve; as a rule, active = well fitted curve in the direction sought with a large enough effect in the repeat runs; inconclusive = weak or mixed curves; inactive = no such curve, though single readings can be large; an effect the other way counts as inactive or inconclusive.

How the values were obtained:
[1] = qHTS assay to identify small molecule antagonists of the sonic hedgehog signaling (Shh) pathway (AID 1259369; calls by dose curve; also: nearly all actives have a fitted effect of over 45% in size; also: potency is read from the fitted curve at half-maximal effect)
Method in brief: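 Cells are plated and held 4hr at 37 C, compounds (DMSO) are pinned in, conditioned medium is added to stimulate the pathway, and after 24hr luciferase reagent is added for 30min before luminescence is read.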

[2] = molecular target: Estrogen receptor beta (Homo sapiens) (UniProt Q92731); assay: qHTS assay to identify small molecule antagonists of the estrogen receptor beta (ER-beta) signaling pathway (AID 1259378; active = well fitted inhibition curve with a large enough effect in the signal ratio in the repeat runs, not every such curve was filed as active; the % refers to the signal ratio)
Method in brief: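 Antagonist mode: compounds added to beta-lactamase reporter HEK293T ER-beta-UAS cells stimulated with E2 (1nM final), 16 hr at 37C. LiveBLAzer B/G FRET substrate, 2 hours room temperature, fluorescence read-out.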

[3] = qHTS assay to identify small molecule agonists of the androgen receptor (AR) signaling pathway in the presence of an antagonist - cell viability counter screen (AID 1259379);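 also: MDA-kb2 human breast cancer cells carrying an MMTV luciferase reporter; series mostly up to about 92 µM; nearly all actives have a fitted effect of over 25% in size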
Method in brief: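 Cytotoxicity is assessed by CellTiter-Fluor in MDA-kb2 cells carrying an MMTV-driven luciferase reporter. Cells receive 3.0uM nilutamide plus compounds at 15 concentrations and incubate 16 hr at 37C without CO2 before fluorescence reading.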

[4] = qHTS assay to identify small molecule agonists of the estrogen receptor beta (ER-beta) signaling pathway - cell viability counter screen (AID 1259380); also: nearly all actives have a fitted effect of over 30% in size
Method in brief: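 Cytotoxicity is measured in parallel with the reporter screen: after 16 hr compound exposure at 37C and a 2 hr LiveBLAzer step, CellTiter-Glo is added to the same ER-beta-UAS-bla HEK293T wells and luminescence read after 30 min.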

[5] = qHTS assay to identify small molecule antagonists of the estrogen receptor beta (ER-beta) signaling pathway - cell viability counter screen (AID 1259382);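 also: HEK293T cells carrying ER-beta-UAS-bla reporter stimulated with estradiol; series mostly up to about 92 µM; nearly all actives have a fitted effect of over 55% in size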
Method in brief: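 Cytotoxicity counter screen multiplexed with the beta-lactamase antagonist assay: GripTite HEK293T ER-beta-bla cells were treated 16 hr with test chemicals in the presence of 1nM 17-beta-estradiol, and viability was measured by CellTiter-Glo.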

[6] = molecular target: Estrogen receptor (Homo sapiens) (UniProt P03372); assay: qHTS assay to identify small molecule agonists of the estrogen receptor alpha (ER-alpha) signaling pathway in the presence of an antagonist (AID 1259383; calls by dose curve; also: top concentration of the series differs between compounds; nearly all actives have a fitted effect of over 15% in size)
Method in brief: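 Agonist-mode confirmation in the presence of the ER antagonist ICI-182,780 at 10.0nM final. Breast-derived VM7Luc4E2 reporter cells were exposed to compounds for 22hr, and ERE-driven luciferase was quantified by luminescence.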

[7] = qHTS assay to identify small molecule agonists or antagonists of the thyroid stimulating hormone receptor (TSHR) signaling pathway - wild type cell line counter screen (AID 1259384; calls by dose curve)
Method in brief: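 Counter screen in untransfected Hek293: compounds (15-point titration, triplicate) plus phosphodiesterase inhibitor Ro20-1724 added after 18 h plating; 30 min RT. Intracellular cAMP via competitive d2/cryptate immunoassay, 1 h incubation.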

[8] = molecular target: Thyrotropin receptor (Homo sapiens) (UniProt P16473); assay: qHTS assay to identify small molecule antagonists of the thyroid stimulating hormone receptor (TSHR) signaling pathway (AID 1259385; calls by dose curve; also: nearly all actives have a fitted effect of over 20% in size)
Method in brief: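 Antagonist mode: compound-treated TSHR-expressing HEK293 cells were stimulated with 1.5 ng/mL TSH (final) in presence of Ro20-1724 for 30 min at RT. HTRF cAMP detection after 1 h; each compound tested at 15 concentrations, triplicate.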

[9] = qHTS assay to identify small molecule agonists of the estrogen receptor alpha (ER-alpha) signaling pathway in the presence of an antagonist - cell viability counter screen (AID 1259386);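 also: series mostly up to about 92 µM; cells exposed to compounds for 22 h at 37 °C before the viability read; nearly all actives have a fitted effect of over 30% in size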
Method in brief: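 Cytotoxicity was measured in parallel with the ERE-luciferase agonist screen, in the same wells. The cells were VM7Luc4E2, which endogenously express ER-alpha, and treatment was with compounds plus 10.0nM ICI-182,780 for 22hr.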

[10] = molecular target: Progesterone receptor (Homo sapiens) (UniProt P06401); assay: qHTS assay to identify small molecule agonists of the progesterone receptor (PR) signaling pathway (AID 1346784; calls by dose curve; also: nearly all actives have a fitted effect of over 30% in size)
Method in brief: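 Compounds were tested for PR agonism in HEK 293T cells bearing a beta-lactamase gene under UAS control. Treatment lasted 16 hr at 37C; signal came from fluorescence of a FRET substrate.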

[11] = molecular target: Progesterone receptor (Homo sapiens) (UniProt P06401); assay: qHTS assay to identify small molecule antagonists of the progesterone receptor (PR) signaling pathway (AID 1346795; active = well fitted inhibition curve with a large enough effect in the signal ratio in the repeat runs, not every such curve was filed as active; the % refers to the signal ratio)
Method in brief: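 In HEK293T cells bearing the PR-UAS-bla reporter, compound effects on promegestone-driven (1 nM) beta-lactamase expression are assessed after 16 hr using a fluorescent FRET substrate incubated 2 hr at room temperature.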

[12] = qHTS assay to identify small molecule antagonists of the progesterone receptor (PR) signaling pathway - cell viability counter screen (AID 1346798); also: nearly all actives have a fitted effect of over 50% in size; also: potency is read from the fitted curve at half-maximal effect; as to activity change, negative = cytotoxicity: series mostly up to about 92 µM
Method in brief: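 Following a 4 hr attachment, PR-UAS-bla HEK293T cells in charcoal-stripped FBS medium were exposed to compounds with R5020 for 16 hr; CellTiter-Glo was added and luminescence read after 30 min at room temperature.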

[13] = qHTS assay to identify small molecule agonists of the progesterone receptor (PR) signaling pathway - cell viability counter screen (AID 1346799; calls by dose curve; also: nearly all actives have a fitted effect of over 45% in size)
Method in brief: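 Here, 3,000 PR-UAS-bla HEK293T cells per well were treated with compounds for 16 hr after a 6 hr preincubation at 37C and 5% CO2; cell viability is the CellTiter-Glo luminescence signal.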

[14] = qHTS assay to identify small molecule antagonists of the TGF-beta/Smad signaling pathway - cell viability counter screen (AID 1346824); also: nearly all actives have a fitted effect of over 50% in size
Method in brief: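 Cytotoxicity counter-screen run in the same wells as the beta-lactamase Smad reporter read: CellTiter-Glo luminescence after 30 min at room temperature. HEK 293T SBE-bla cells had 5 hr compound exposure at 37 C with TGF-beta1 (0.25 ng/mL stock).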

[15] = qHTS assay to identify small molecule agonists of the TGF-beta/Smad signaling pathway - cell viability counter screen (AID 1346829); also: top concentration of the series differs between compounds; nearly all actives have a fitted effect of over 45% in size
Method in brief: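 Here the cytotoxicity of library compounds is measured in SBE-bla HEK 293T cells treated for 5 hr, using CellTiter-Glo added to wells already read for the beta-lactamase reporter.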

[16] = qHTS assay to identify small molecule agonists of the TGF-beta/Smad signaling pathway (AID 1346859; active = well fitted activation curve with a large enough effect in the signal ratio in the repeat runs, not every such curve was filed as active; the % refers to the signal ratio; also: series mostly up to about 77 µM)
Method in brief: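 Each well held 4,000 SBE-bla HEK 293T cells incubated overnight before compound addition; 5 hr later the cleavable FRET substrate went on for 2 hr at room temperature, and fluorescence was read at two emissions.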

[17] = molecular target: Estrogen receptor beta (Homo sapiens) (UniProt Q92731); assay: qHTS assay to identify small molecule agonists of the estrogen receptor beta (ER-beta) signaling pathway (AID 1259377; active = well fitted activation curve with a large enough effect in the signal ratio in the repeat runs, not every such curve was filed as active; the % refers to the signal ratio)
Method in brief: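 Read-out: beta-lactamase FRET fluorescence. Cell line: ER-beta-UAS-bla HEK293T in 2% charcoal-stripped FBS. Exposure: 16 hr at 37C. Substrate step: 2 h at room temperature.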

[18] = molecular target: Thyrotropin-releasing hormone receptor (Homo sapiens) (UniProt P34981); assay: qHTS assay to identify small molecule antagonists of the thyrotropin-releasing hormone receptor (TRHR) signaling pathway (AID 1346877; active = well fitted inhibition curve with a large enough effect in the repeat runs, not every such curve was filed as active; also: series mostly up to about 51 µM)
Method in brief: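 Antagonism is measured as suppression of the calcium response to 1 nM TRH in TRHR-HEK293 cells that have been dye-loaded for 2 h at 37 °C after overnight plating. Each compound is tested at 15 concentrations in triplicate.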

[19] = molecular target: Thyrotropin-releasing hormone receptor (Homo sapiens) (UniProt P34981); assay: qHTS assay to identify small molecule agonists of the thyrotropin-releasing hormone receptor (TRHR) signaling pathway (AID 1346891; calls by dose curve; also: series mostly up to about 58 µM)
Method in brief: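 Screening of agonists relied on calcium signalling in HEK293 cells expressing human TRHR: dye loading 2 h at 37 °C preceded compound addition and a 3-min fluorescence time course.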

[20] = molecular target: Androgen receptor (Homo sapiens) (UniProt P10275); assay: qHTS assay to identify small molecule agonists of the androgen receptor (AR) signaling pathway in the presence of an antagonist (AID 1259381; calls by dose curve; also: nearly all actives have a fitted effect of over 15% in size)
Method in brief: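 Agonist-mode confirmation screen: human MDA-kb2 cells stably expressing luciferase under an MMTV promoter bearing AR and GR response elements, co-treated with 3.0uM nilutamide (final). Luminescence measured after 16hr compound incubation.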
% is scaled to controls: 0 for no effect and ±100 for the full control effect.

Chain of Progesterone receptor (Homo sapiens) (P06401 whole entry, looked up): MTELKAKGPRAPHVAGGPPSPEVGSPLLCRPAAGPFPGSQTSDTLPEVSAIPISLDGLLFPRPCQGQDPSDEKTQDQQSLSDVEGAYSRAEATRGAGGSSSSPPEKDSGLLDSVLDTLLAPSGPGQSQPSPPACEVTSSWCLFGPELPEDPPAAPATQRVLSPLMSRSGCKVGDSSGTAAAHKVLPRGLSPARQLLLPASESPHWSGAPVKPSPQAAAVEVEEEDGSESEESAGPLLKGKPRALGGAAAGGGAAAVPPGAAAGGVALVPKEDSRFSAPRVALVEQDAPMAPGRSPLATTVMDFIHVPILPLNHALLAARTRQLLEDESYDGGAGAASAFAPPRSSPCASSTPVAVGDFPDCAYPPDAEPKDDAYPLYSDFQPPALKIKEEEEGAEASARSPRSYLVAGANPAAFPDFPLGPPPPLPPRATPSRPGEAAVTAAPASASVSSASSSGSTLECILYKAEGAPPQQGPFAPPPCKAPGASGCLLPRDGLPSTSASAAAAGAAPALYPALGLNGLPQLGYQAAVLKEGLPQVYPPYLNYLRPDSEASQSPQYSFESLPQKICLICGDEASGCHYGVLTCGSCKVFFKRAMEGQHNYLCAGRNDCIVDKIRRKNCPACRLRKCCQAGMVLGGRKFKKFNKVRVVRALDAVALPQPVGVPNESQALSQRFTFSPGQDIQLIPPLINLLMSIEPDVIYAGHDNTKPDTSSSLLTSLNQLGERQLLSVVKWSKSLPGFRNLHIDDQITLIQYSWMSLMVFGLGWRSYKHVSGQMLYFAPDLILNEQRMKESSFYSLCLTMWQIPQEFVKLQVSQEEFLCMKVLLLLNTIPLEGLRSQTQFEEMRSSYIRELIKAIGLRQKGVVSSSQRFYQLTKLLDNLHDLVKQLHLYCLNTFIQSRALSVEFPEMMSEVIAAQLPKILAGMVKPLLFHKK
Chain of Estrogen receptor beta (Homo sapiens) (Q92731 whole entry, looked up): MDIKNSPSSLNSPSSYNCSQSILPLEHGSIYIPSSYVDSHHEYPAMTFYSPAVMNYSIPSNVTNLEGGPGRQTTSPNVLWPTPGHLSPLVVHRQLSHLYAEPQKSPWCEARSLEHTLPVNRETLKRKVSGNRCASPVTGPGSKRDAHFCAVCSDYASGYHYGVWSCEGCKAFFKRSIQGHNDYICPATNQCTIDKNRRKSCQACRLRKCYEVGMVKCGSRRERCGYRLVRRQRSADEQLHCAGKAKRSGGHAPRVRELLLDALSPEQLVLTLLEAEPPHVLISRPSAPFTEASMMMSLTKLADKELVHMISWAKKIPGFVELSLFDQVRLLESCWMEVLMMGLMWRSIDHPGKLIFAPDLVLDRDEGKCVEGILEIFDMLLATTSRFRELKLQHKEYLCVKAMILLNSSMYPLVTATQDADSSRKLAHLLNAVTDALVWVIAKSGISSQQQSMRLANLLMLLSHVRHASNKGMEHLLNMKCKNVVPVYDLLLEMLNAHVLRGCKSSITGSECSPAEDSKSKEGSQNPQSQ
Chain of Thyrotropin-releasing hormone receptor (Homo sapiens) (P34981 whole entry, looked up): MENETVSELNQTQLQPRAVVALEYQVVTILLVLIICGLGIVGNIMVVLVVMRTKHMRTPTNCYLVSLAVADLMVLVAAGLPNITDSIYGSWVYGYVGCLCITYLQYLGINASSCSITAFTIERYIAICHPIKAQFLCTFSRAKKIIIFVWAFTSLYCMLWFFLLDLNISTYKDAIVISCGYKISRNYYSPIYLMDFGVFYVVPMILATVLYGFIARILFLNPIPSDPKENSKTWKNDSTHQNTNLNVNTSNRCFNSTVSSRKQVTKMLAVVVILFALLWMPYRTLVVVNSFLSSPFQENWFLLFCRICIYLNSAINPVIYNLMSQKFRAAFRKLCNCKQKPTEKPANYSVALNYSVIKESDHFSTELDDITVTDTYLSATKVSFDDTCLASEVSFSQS
Chain of Estrogen receptor (Homo sapiens) (P03372 whole entry, looked up): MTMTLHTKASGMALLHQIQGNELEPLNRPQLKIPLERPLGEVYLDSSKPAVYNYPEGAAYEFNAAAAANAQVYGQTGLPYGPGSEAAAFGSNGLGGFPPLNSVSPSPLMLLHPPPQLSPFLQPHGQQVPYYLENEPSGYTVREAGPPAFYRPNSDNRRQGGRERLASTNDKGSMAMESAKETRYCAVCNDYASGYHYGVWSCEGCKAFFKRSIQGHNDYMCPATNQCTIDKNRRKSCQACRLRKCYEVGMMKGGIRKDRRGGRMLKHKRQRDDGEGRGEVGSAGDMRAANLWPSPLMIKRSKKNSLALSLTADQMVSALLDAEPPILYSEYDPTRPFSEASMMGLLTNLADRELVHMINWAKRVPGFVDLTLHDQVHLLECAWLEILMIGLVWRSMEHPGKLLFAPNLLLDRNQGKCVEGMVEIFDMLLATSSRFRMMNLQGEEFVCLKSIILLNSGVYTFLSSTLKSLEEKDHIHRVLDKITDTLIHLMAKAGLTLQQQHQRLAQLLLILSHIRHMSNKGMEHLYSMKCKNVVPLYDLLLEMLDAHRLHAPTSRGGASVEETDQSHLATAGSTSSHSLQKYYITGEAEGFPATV
Chain of Thyrotropin receptor (Homo sapiens) (P16473 whole entry, looked up): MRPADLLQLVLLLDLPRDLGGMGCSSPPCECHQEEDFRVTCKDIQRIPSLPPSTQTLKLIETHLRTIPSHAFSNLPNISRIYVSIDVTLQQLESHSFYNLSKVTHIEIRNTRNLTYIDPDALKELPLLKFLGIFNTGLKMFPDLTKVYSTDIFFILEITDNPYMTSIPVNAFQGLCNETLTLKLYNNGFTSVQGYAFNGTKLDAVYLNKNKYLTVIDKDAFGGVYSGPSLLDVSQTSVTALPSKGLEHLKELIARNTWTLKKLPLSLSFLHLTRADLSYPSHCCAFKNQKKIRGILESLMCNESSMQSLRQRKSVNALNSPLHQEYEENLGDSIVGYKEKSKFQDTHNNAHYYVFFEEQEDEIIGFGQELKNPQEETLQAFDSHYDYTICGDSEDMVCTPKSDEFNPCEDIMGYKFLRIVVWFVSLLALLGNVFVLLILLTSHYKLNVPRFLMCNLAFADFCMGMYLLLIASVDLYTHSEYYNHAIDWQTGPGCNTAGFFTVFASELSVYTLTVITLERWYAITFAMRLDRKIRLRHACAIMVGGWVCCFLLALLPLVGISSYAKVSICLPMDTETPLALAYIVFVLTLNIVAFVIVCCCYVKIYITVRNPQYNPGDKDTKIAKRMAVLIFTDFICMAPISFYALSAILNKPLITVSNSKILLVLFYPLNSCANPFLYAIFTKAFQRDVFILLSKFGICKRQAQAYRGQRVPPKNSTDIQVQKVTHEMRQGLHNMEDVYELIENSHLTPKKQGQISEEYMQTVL
Chain of Androgen receptor (Homo sapiens) (P10275 whole entry, looked up): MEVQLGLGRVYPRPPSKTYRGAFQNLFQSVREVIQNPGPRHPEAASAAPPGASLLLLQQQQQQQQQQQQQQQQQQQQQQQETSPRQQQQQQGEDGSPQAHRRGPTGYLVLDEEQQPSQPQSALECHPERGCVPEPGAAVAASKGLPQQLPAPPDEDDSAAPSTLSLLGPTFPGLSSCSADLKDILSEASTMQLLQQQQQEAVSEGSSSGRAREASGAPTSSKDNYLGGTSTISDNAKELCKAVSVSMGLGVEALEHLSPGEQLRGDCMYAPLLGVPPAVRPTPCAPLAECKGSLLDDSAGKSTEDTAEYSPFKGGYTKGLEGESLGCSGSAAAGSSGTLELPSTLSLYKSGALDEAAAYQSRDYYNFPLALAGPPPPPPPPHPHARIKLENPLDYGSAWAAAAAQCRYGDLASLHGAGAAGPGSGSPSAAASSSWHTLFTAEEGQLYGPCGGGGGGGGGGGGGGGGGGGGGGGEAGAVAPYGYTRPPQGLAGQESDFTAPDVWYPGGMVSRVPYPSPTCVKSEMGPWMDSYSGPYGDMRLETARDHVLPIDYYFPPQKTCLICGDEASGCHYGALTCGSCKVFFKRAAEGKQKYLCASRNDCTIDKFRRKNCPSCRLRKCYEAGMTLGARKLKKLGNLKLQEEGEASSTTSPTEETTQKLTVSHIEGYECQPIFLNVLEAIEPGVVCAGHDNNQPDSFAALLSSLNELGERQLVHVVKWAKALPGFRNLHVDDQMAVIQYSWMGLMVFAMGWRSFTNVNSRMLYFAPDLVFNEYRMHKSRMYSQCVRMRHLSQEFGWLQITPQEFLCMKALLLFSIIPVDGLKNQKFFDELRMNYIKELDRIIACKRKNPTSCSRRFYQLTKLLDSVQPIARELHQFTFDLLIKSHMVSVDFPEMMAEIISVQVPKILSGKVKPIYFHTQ

O=C1CCCc2ccccc21
inactive: Potency [1] | Potency [2] | Potency [3] | Potency [4] | outcome [5] | Potency [6] | outcome [7] | Potency [8] | Potency [9] | Potency [10] | Potency [11] | Potency [12] | Potency [13] | outcome [14] | outcome [15] | outcome [16]

CC(C)NC[C@@H](O)COc1cccc2ccccc12
inactive: Potency [1] | outcome [17] | Potency [3] | Potency [9] | Potency [10] | Potency [11] | outcome [14] | outcome [15] | outcome [16] | outcome [18] | Potency [19]

CCN[C@H]1CN(CCCOC)S(=O)(=O)c2sc(S(N)(=O)=O)cc21
inactive: Potency [1] | Potency [2] | Potency [3] | Potency [4] | outcome [5] | Potency [6] | outcome [7] | Potency [8] | Potency [9] | Potency [10] | Potency [11] | Potency [12] | Potency [13] | outcome [14] | outcome [15] | outcome [16] | outcome [18] | Potency [19]

O=C1Nc2ccc([N+](=O)[O-])cc2C1=O
inactive: Potency [1] | outcome [17] | Potency [2] | outcome [5] | outcome [7] | Potency [8] | Potency [10] | Potency [11] | Potency [12] | Potency [13] | outcome [14] | outcome [15] | outcome [16] | outcome [18] | Potency [19]

O=c1[nH]c(=O)n([C@H]2C[C@H](O)[C@@H](CO)O2)cc1C(F)(F)F
inactive: Potency [1] | outcome [17] | Potency [3] | Potency [4] | outcome [5] | Potency [6] | outcome [7] | Potency [8] | Potency [9] | Potency [10] | Potency [11] | Potency [12] | outcome [14] | outcome [15] | outcome [16] | outcome [18] | Potency [19]

CC(Oc1c(Cl)cccc1Cl)C1=NCCN1 (stereo not drawn)
inactive: outcome [17] | Potency [2] | Potency [3] | Potency [20] | outcome [5] | outcome [7] | Potency [8] | Potency [10] | outcome [14] | outcome [15] | outcome [16] | outcome [18] | Potency [19]
active: Potency [1] 13.3 µM | Potency [12] 29.8 µM

CN(C)C(=O)NC1(c2ccccc2)CCN(CCC[C@]2(c3ccc(Cl)c(Cl)c3)CCCN(C(=O)c3ccccc3)C2)CC1
inactive: activity change, negative = inhibition [1] -22.9% [at 19 µM] | activation [17] -0.37% [at 19 µM] | activity, negative = inhibition [2] -8.74% [at 19 µM] | activity change, negative = cytotoxicity [3] -7% [at 19 µM] | activity change, negative = cytotoxicity [5] -18% [at 19 µM] | activation [6] -0.618% [at 19 µM] | cAMP activity change [7] -1.66% [at 18.9 µM] | activity change, negative = inhibition [8] -0.429% [at 19 µM] | activation [10] -5.56% [at 19 µM] | activity change, negative = inhibition [11] -8.48% [at 18.9 µM] | activity change, negative = cytotoxicity [13] 3.74% [at 19 µM] | viability change, negative = cytotoxic [14] 0% [at 15.8 µM] | activity change, negative = cytotoxicity [15] 2.25% [at 15.8 µM]

O=c1oc2c(O)c(O)cc3c(=O)oc4c(O)c(O)cc1c4c23
inactive: activity change, negative = inhibition [1] 14.9% [at 19 µM] | activation [17] 0.261% [at 19 µM] | activity, negative = inhibition [2] -0.396% [at 19 µM] | activity change, negative = cytotoxicity [3] -4.09% [at 19 µM] | activity change, negative = cytotoxicity [5] -1.21% [at 19 µM] | activation [6] -0.711% [at 19 µM] | activity change, negative = cytotoxicity [9] -2.74% [at 19 µM] | activation [10] -0.0631% [at 19 µM] | Potency [12] | activity change, negative = cytotoxicity [13] -1.25% [at 19 µM] | viability change, negative = cytotoxic [14] -7.88% [at 15.8 µM] | activity change, negative = cytotoxicity [15] 10.9% [at 15.8 µM] | activation [16] 5.13% [at 15.8 µM] | activity, negative = inhibition [18] 1.88% [at 10.5 µM] | activation [19] 0.184% [at 11.8 µM]

NC(=O)Cc1cccc(C(=O)c2ccccc2)c1N
inactive: Potency [1] | outcome [17] | Potency [2] | Potency [3] | Potency [4] | outcome [5] | Potency [9] | Potency [10] | Potency [11] | Potency [12] | outcome [14] | outcome [15] | outcome [16]
